Screening results from PubChem.
A selection: hits, their analogues and other compounds. The true share with any hit is near 2.9%.
PLCb3 inh – PLC-beta3 (human) inhibition, primary screen | Q01970 | Purified PLC-beta3, fluorogenic substrate, fluorescence | inhibition, % at 12.2 µM | actives 0.18% (n = 370,000); in the data active means inhibition above about 11%;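 further: 0% = median of compound wells on plate and 100% = full blocker control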
PLC-gamma1 inh – inhibitors of human phospholipase C gamma1; P19174; purified PLC-gamma1, fluorogenic substrate, fluorescence; inhibition, % at 12.2 µM; actives 0.84% (n = 370,000); AID 720700; in the data active means inhibition above about 9.5%
Target sequence (P19174 whole entry, looked up): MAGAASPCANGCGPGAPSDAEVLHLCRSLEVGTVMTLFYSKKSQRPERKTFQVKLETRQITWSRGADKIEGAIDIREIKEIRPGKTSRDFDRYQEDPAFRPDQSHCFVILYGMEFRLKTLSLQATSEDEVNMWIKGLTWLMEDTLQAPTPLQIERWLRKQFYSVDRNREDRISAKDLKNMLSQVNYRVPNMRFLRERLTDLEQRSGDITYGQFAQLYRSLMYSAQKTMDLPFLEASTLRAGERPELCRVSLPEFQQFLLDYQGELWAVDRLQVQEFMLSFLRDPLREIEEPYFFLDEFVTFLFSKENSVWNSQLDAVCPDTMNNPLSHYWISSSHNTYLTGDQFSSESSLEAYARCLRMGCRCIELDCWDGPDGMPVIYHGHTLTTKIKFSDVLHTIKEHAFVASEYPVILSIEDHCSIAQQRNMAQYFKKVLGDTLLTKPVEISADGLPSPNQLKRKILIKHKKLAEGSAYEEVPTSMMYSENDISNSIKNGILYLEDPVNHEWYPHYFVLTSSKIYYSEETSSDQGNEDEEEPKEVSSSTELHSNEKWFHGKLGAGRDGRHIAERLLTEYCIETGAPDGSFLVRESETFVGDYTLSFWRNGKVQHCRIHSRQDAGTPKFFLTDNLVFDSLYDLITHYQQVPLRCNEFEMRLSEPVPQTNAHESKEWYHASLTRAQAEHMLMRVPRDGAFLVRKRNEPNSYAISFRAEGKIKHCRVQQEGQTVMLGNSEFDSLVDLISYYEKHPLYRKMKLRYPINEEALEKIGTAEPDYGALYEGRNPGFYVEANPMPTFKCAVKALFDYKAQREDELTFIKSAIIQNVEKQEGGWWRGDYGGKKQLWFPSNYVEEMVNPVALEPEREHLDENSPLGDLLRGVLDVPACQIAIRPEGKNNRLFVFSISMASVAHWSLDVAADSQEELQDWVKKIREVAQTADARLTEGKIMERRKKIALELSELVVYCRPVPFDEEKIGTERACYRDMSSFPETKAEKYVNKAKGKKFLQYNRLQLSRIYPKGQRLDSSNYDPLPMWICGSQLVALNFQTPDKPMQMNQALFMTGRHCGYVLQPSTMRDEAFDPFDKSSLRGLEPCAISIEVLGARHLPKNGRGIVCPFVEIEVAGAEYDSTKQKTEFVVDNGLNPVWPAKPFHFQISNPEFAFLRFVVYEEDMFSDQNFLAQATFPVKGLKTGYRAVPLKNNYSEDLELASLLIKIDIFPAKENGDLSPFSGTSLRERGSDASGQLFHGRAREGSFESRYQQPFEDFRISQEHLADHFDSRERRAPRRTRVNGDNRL
ADAM17 inh – inhibits human ADAM17. P78536. actives 0.83% (n = 370,000). recombinant ADAM17, EDANS/DABCYL FRET peptide cleavage. inhibition, % at 6.95 µM;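 active means inhibition above the mean of compounds lying between control limits plus 3 SD, set per campaign, cut at about 8.5% in these data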;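 further: 0% = DMSO-only wells as the low control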
KLK7 zymogen act – activates the human kallikrein-7 zymogen. purified proKLK7, EDANS-DABCYL substrate fluorescence; 100% is mature enzyme control, 0% vehicle. actives 0.9% (n = 370,000). P49862. activation, % at 7 µM;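 active means activation above the mean of all tested compounds plus 3 SD, computed per campaign excluding outliers beyond control limits, cut at about 13% in these data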
ADAM10 inh – inhibitors of human ADAM10; AID 720582; inhibition, % at 7 µM; actives 0.62% (n = 370,000); recombinant ADAM10, EDANS/DABCYL FRET peptide cleavage, 3 h; O14672;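 active means inhibition above a per-campaign cutoff equal to the mean of compounds falling between control-based bounds plus 3 SD, cut at about 20% in these data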;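 further: 0% = DMSO wells while the 100% control is not disclosed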
KLK7 act conf – confirmation of human kallikrein-7 zymogen activators; actives 68% (n = 3,200); shares compounds with KLK7 zymogen act; purified proKLK7, EDANS-DABCYL substrate fluorescence; scaled: vehicle 0, mature enzyme 100; activation, % at 7 µM;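 active means activation, as change over the incubation, above the mean of all tested compounds plus 3 SD, cut at about 13% in these data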
EDANS interfere – fluorescence interference counter-screen for KLK7 activators; shares compounds with KLK7 zymogen act; EDANS-DABCYL substrate fluorescence interference, no enzyme, 4 h; solvent 0%, active enzyme control 100%; activation, % at 7 µM; actives 80% (n = 3,200); AID 686952;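 active means activation above the all-compound mean plus 3 SD, ignoring values outside control-based bounds, cut at about 4.8% in these data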;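 further: value is the 4 h activation minus the activation read at time zero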
EDANS interf – counter-screen for kallikrein-7 activators: EDANS-DABCYL interference, dose response. shares compounds with KLK7 zymogen act. EDANS-DABCYL peptide fluorescence interference, no enzyme. EC50, µM. actives 20% (n = 250). AID 720493;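 active means compounds that raise the fluorescence signal in this interference counterscreen, with EC50 at or below 10 µM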;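 further: intact quenched peptide substrate alone read at 355 nm excitation and 520 nm emission; signal is fluorescence gain from T0 to T4 after four hours at room temperature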
* marks the source's active call; other numbers are inactive results; i = inactive; . = not tested or not shown; ! = not confirmed by another sample.

SMILES	PLCb3 inh	PLC-gamma1 inh	ADAM17 inh	KLK7 zymogen act	ADAM10 inh	KLK7 act conf	EDANS interfere	others
OCCCn1c(-c2ccccc2)n[nH]c1=S	0.3	-3.5	-4.0	-0.1	6.4	.	.
CCNC(=O)Nc1ccc2c(c1)C(=O)N(C)[C@H]1CC[C@@H](CC(=O)OC)O[C@H]1CO2	2.0	-0.1	-1.5	0.3	0.7	.	.
CC(=O)Oc1cc2oc(=O)c3c(c2cc1Cl)CCC3	i	i	i	73.6*	i	339.7*	402.6*
Cc1cc(NCC2CCCO2)n2c(nc3ccccc32)c1C#N (stereo not given)	i	-464	-305	16*	i	44*	34*
COc1ccc(N(C)S(=O)(=O)c2cccc(C(=O)NCC(c3ccco3)N3CCCC3)c2)cc1 (stereo not given)	-2.6	0.5	-1.2	-0.8	0.7	.	.
Cc1ccc(NS(=O)(=O)c2ccc(NC(=O)c3ccccc3C(=O)O)cc2)c(C)c1	-5.1	-0.8	-0.5	0.3	-1.7	.	.
CNC(C)C#Cc1ccc2oc3cccc(OC)c3c(=O)c2c1 (stereo not given)	i	-411.0	-135.2	34.1*	-412.9	7.6	12.1*
COc1cc2cc(CN(CCc3cccc(C)c3)C(=S)NCCCN(C)C)c(=O)[nH]c2cc1OC	-22.4	-17.0	-108.4	0.8	-358.7	.	.
COC(=O)C(C)Sc1nc(N)c(NC(=O)c2ccco2)c(=O)[nH]1 (stereo not given)	-2.6	-1.1	-5.8	-0.1	-12.2	.	.
CCC(Oc1ccccc1)C(=O)NC1C(=O)N2C1SC(C)(C)C2C(=O)O (stereo not given)	1.5	-1.5	-0.2	0.5	-4.4	.	.
CCOC(=O)N1CCC2(CC1)CC(=O)c1cc(O)ccc1O2	-38.6	-33.5	1.2	1.7	-2.0	.	.
COCCCNc1oc(/C=C/c2ccccc2)nc1C#N	i	i	i	43.5*	i	56.9*	61.1*
Cn1c(=O)n(Cc2ccccc2)c(=O)c2c1nc1n2CCCN1Cc1ccccc1	0.4	11.1*	1.3	-0.2	-2.3	.	.
CC(=O)c1cc2c(cc1NS(=O)(=O)c1cccc(C(=O)O)c1)OCO2	-11.1	-4.5	-3.5	0.6	-14.2	.	.
O=C(O)CCc1nn2c3ccccc3nc2n(CCN2CCCCC2)c1=O	-273.2	-219.2	-67.4	56.6*	-225.8	14.9*	12.6*	EDANS interf=i
CCC[n+]1c2ccccc2cc2ccccc21	-136.7	-95.2	-267.1	77.4*	i	73.0*	81.2*
CC1CCCN(C2(O)C(=O)Nc3ccc(Br)cc32)C1 (stereo not given)	-6.8	4.2	-2.8	0.8	15.8	.	.
COc1ccc(NC(=O)Nc2ccc3c(c2)C(=O)N([C@H](C)CO)C[C@H](C)[C@@H](CN(C)C(=O)NC2CCCCC2)O3)cc1	3.0	-1.6	-6.5	0.3	-18.4	.	.
Nc1c2ccccc2nc2ccccc12	-305.4	-291.4	-216.0	14.3*!	i	51.9*	71.2*
Cc1nc2c(C)cccc2c2c1CCN2c1ccccc1F	i	i	i	157.4*	i	61.3*	68.6*
Cc1cc(=O)oc2c3c(cc(OCC(=O)N[C@@H](C)C(=O)O)c12)OC(C)(C)CC3	i	i	i	63.9*	i	62.0*	73.3*
CCc1ccc(-n2c(SCC(=O)N3Cc4ccccc4CC3C(=O)O)nnc2-c2ccncc2)cc1 (stereo not given)	-5.2	-0.3	-7.0	0.1	-6.2	.	.
CCOc1ccc2ccccc2c1C(=O)N1CCN(c2ccccc2)CC1	-0.3	-2.2	-3.5	-0.2	4.3	.	.
CCCCc1c(-c2ccc(F)cc2F)ncn1CCc1ccccc1OC	7.0	-1.1	5.7	-0.2	15.2	.	.
CCOC(=O)NN1C(=O)c2ccccc2NC1c1ccc(OC)cc1 (stereo not given)	i	i	i	36.4*	i	19.6*	22.7*
SMILES	PLCb3 inh	PLC-gamma1 inh	ADAM17 inh	KLK7 zymogen act	ADAM10 inh	KLK7 act conf	EDANS interfere	others
Cc1ccc(SCC(=O)NNC(=O)CCS(=O)(=O)c2ccc(C)cc2)cc1	-5.2	3.5	-1.6	-0.4	-1.4	.	.
O=C1C=C(c2ccc(-c3ccccc3)cc2)C[C@@H](c2ccc(F)cc2)C1	-1.4	-0.3	-6.7	-0.3	-10.2	.	.
COc1ccccc1C(CCN(Cc1cccs1)C(C)=O)c1ccco1 (stereo not given)	-14.0	-12.3	-4.1	0.2	0.4	.	.
CCNc1nc(N)c(C(=C(C#N)C#N)c2ccccc2)s1	i	i	i	32.6*	i	138.8*	138.6*
CC1(C)CC(=O)C2=C(C1)c1c(ccc3ccccc13)NC2c1ccc(OCC(=O)O)cc1 (stereo not given)	i	i	i	36.1*	i	23.2*	18.1*	EDANS interf=>23.2
O=C(Cn1ncc(Cl)c(Cl)c1=O)c1ccc2c(c1)OCCO2	-6.2	-0.5	-3.6	-0.5	-7.4	.	.
CCc1c(-c2ccccc2)nc2nc(C)c(C)nn12	-295.5	-229.9	-27.4	15.0*	-102.2	-3.6	-0.1
CC(=O)c1ccc2c(c1)C1C=CCC1C(C(=O)O)N2 (stereo not given)	-9.4	12.2*	3.9	-1.1	11.2	.	.
O=C(Nc1ccc(Oc2ccccc2)cc1)c1csc([C@@H]2O[C@H](CO)[C@@H](O)[C@H]2O)n1	-0.7	1.1	-2.1	-0.2	-8.8	.	.
CCCCn1c(N)c(N(CC(C)C)C(=O)c2cc(-c3ccc(F)cc3)nc3ccccc23)c(=O)[nH]c1=O	-16.7	-6.2	-7.8	-0.5	-10.8	.	.
COc1cc2c3nnc(-c4ccc(F)cc4)c-3cn(Cc3ccc(F)cc3)c2cc1OC	i	-374.0	-119.4	13.2*	i	-5.0	-7.4
CNc1nc(Cl)nc(Nc2ccccc2)n1	1.4	-0.9	-2.9	-0.4	-1.1	.	.
Cc1ccccc1NC(=O)c1ccc(CSc2ncccn2)cc1	1.9	-1.0	-0.9	-0.2	6.2	.	.
O=C1c2ccccc2NC(c2cccc(O)c2)N1c1ccccc1 (stereo not given)	i	-474.1	-267.4	44.4*	i	12.1	15.1*
COc1ccc(-n2nnc3c(SCC(=O)OCc4ccccc4)ncnc32)cc1	-1.6	1.9	-2.8	0.5	1.8	.	.
c1ccc2c(c1)[nH]c1nc(SCCN3CCOCC3)nnc12	-2.6	-5.5	-6.3	-1.0	-4.0	.	.
O=C(C[C@H]1C[C@H](C(=O)N2CCCCC2)[C@@]2(CCc3ccccc3)c3[nH]c4cc(-c5ccco5)ccc4c3CCN2C1=O)NCCN1CCOCC1	-264.5	-194.4	-80.7	21.6*	-272.8	17.2*	5.7*	EDANS interf=8.64*
COCCCNC(=O)C[C@H]1C[C@H](C(=O)N2CCCCC2)[C@@]2(CCc3ccccc3)c3[nH]c4cc(-c5ccco5)ccc4c3CCN2C1=O	-352.9	-284.6	-72.8	22.2*	-256.3	-26.6	-27.4
CCC(NC(=O)OCc1ccccc1)C(=O)Oc1ccc2ccc(=O)oc2c1 (stereo not given)	i	i	i	74.6*	i	434.2*	455.3*
